According to PubChem BioAssay (NCATS):
Records with an inconclusive call do not appear. Calls of active or inactive are those of the source. Unless noted, calls follow the shape of the dose curve; as a rule, active = well fitted curve in the direction sought with a large enough effect; inconclusive = small, poorly fitted or top-dose-only effect, or another doubt; inactive = no such curve, though single readings can be large; an effect the other way counts as inactive or inconclusive.

Assays:
[1] = target: Cytochrome P450 3A4 (Homo sapiens) (UniProt P08684); experiment: qHTS Assay for Inhibitors and Substrates of Cytochrome P450 3A4 (AID 884); also: % is scaled to controls: 0 for no effect and ±100 for the full control effect; nearly all actives have a fitted effect of over 50% in size
Sequence of Cytochrome P450 3A4 (Homo sapiens) (P08684 whole entry, looked up): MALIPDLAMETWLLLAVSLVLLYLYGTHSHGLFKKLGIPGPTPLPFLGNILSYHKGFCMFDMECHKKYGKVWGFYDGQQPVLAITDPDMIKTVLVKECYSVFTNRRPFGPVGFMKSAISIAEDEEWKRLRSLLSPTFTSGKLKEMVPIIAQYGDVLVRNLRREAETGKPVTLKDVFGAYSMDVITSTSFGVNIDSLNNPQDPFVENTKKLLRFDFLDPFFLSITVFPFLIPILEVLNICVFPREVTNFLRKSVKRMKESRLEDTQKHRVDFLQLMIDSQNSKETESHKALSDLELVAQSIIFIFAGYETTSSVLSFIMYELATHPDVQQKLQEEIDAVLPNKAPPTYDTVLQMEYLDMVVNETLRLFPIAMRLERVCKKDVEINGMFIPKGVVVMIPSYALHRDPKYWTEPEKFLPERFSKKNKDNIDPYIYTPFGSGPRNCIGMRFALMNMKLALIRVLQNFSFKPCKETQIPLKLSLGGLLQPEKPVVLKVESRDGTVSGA
How it was run: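 20 nM human CYP3A4 with 25 uM Luciferin-PPXE (at KM) in 200 mM KPO4, preincubated 10 min with compound; NADPH regeneration started a 60 min RT reaction. Luciferin detected by luminescence, normalized to 57 uM ketoconazole as full inhibition.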

[2] = Confirmation and Secondary Assay for Modulators of Hemoglobin Beta Chain Splicing at IVS2 654 locus (AID 910);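 also: per-well total GFP intensity by laser scanning cytometry after 2-day treatment; % of control where 0% means no effect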
How it was run: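 HeLa cells stably carrying EGFP interrupted by mutant beta-globin IVS2-654 intron (CMV-driven) were treated with compound for 2 days at 37C; corrected splicing was scored as total peak GFP intensity per well (488 nm excitation, 500-520 nm emission).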

[3] = Confirmation and Secondary Assay for Modulators of Hemoglobin Beta Chain Splicing at IVS2 705 locus (AID 930);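 also: HeLa cells stably expressing the EGFP-705 splicing reporter; GFP fluorescence per well restored by corrected splicing of the IVS2-705 intron in EGFP; % of control where 0% means no effect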
How it was run: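 First, HeLa EGFP-705 cells are seeded at 500/well in Optimem with 2% FCS and left overnight. Next, compound or DMSO is added for 2 days. Finally wells are laser-scanned and total peak GFP intensity scored.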

[4] = target: ATP-dependent 6-phosphofructokinase (Trypanosoma brucei brucei) (UniProt O15648); experiment: qHTS Assay to Find Inhibitors of T. brucei phosphofructokinase: hit validation (AID 492961);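 also: luminescence reports ADP formed as PFK phosphorylates fructose-6-phosphate with ATP; % is scaled to controls: 0 for no effect and ±100 for the full control effect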
Sequence of ATP-dependent 6-phosphofructokinase (Trypanosoma brucei brucei) (O15648 whole entry, looked up): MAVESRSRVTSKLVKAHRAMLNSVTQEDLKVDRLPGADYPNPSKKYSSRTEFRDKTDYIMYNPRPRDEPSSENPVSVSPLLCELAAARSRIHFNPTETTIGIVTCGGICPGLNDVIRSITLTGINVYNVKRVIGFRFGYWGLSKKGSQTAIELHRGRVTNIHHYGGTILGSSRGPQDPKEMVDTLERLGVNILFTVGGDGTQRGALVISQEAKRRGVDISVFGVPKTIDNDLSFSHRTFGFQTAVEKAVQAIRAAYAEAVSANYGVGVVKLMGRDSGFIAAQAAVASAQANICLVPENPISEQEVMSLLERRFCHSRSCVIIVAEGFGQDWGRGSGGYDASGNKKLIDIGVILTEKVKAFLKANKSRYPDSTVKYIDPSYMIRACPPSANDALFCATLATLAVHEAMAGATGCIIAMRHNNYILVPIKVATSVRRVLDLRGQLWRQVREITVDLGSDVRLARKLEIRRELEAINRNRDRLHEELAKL
How it was run: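 Reaction: 0.1 M triethanolamine pH 8.0, 5 mM MgCl2, F6P 0.5 mM, ATP 0.1 mM, PFK 1.25 nM, 45 min RT. Read-out: ADP-Glo luminescence. Analysis: concentration-response fits, classed by r2 and efficacy.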

[5] = target: Luciferin 4-monooxygenase (Photinus pyralis) (UniProt P08659); experiment: Biochemical firefly luciferase enzyme assay for NPC (AID 624030);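 also: purified P. pyralis luciferase at 10 nM with luciferin and ATP substrate; 0% = DMSO and -100% = full luciferase inhibition by PTC124 control; nearly all actives have a fitted effect of over 70% in size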
Sequence of Luciferin 4-monooxygenase (Photinus pyralis) (P08659 whole entry, looked up): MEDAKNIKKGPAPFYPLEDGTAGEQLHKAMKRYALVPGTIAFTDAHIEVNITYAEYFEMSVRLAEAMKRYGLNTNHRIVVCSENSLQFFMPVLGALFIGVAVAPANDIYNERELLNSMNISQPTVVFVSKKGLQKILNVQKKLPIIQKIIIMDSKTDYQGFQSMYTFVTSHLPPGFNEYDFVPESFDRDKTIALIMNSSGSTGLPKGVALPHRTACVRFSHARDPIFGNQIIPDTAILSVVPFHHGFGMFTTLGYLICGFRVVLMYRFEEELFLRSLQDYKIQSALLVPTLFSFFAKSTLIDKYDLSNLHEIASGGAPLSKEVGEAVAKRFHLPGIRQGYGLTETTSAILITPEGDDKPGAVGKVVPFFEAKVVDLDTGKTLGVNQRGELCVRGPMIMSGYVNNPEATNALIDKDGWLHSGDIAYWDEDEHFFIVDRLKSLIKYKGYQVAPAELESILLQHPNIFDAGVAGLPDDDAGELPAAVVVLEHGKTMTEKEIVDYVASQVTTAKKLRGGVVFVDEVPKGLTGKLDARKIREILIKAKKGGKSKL
How it was run: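 Counter-screen for direct inhibition of the luciferase enzyme by approved-drug library compounds, run at 10 nM enzyme in 50 mM Tris acetate (final). Luminescence was read within 5 min of enzyme-buffer addition and normalized to PTC124 versus DMSO (0%).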

[6] = S16 Schwann cell viability assay (CellTiter-Glo assay) (AID 624031);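 also: native untransfected S16 rat Schwann cells; plate controls were DMSO-treated cells for no effect and cell-free wells for full effect; nearly all actives have a fitted effect of over 70% in size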
How it was run: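 Counter-screen for cytotoxicity: parental S16 rat Schwann cells lacking the PMP22 reporters, treated 24 h with compound, viability from cellular ATP by CellTiter-Glo luminescence, normalized to DMSO (0%) and no-cell wells.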

[7] = S16 Schwann cell PMP22 intronic element firefly luciferase assay (AID 624032);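 also: plate controls were DMSO for no effect and PTC124 positive control mean for full effect; nearly all actives have a fitted effect of over 30% in size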
How it was run: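 Rat S16 Schwann cells stably carrying a PMP22 intronic element-driven Fluc reporter were seeded overnight, then exposed to compounds for 24 h at 37 °C. Luminescence was normalized to PTC124 (positive control) and DMSO (0% activity).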

[8] = S16 Schwann cell PMP22 intronic element beta-lactamase assay (AID 624044; calls by dose curve;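 also: 0% = DMSO and -100% = potassium clavulanate positive control; nearly all actives have a fitted effect of over 15% in size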)
How it was run: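 Rat S16 Schwann cells with beta-Lac driven by a PMP22 intronic element, compound-treated 24 h at 37 °C. LiveBLAzer FRET B/G read: 460 nm normalized to potassium clavulanate vs DMSO; 535 nm FRET as viability; concentration-effect curves classified.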

[9] = qHTS profiling for inhibitors of Plasmodium falciparum proliferation (AID 504749);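 also: 0% = DMSO vehicle and full inhibition = artemisinin control; nearly all actives have a fitted effect of over 60% in size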; details: P. falciparum in erythrocytes, SYBR Green DNA, 72 h, at 28.7 µM (top of the series)
How it was run: (§1)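 P. falciparum-infected erythrocytes (0.3% parasitemia, 2.5% hematocrit final) were exposed to compounds for 72 h at 37 C in 5% CO2, then lysed with SYBR Green buffer overnight at room temperature; parasite DNA fluorescence was normalized to artemisinin and DMSO controls.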

3D7 = experiment: as above; details: P. falciparum in erythrocytes, SYBR Green DNA, 72 h; series mostly up to 12.8 µM
How it was run: as §1

7G8 = experiment: as above; details: P. falciparum in erythrocytes, SYBR Green DNA, 72 h; series mostly up to 12.8 µM
How it was run: as §1

AA1029 = experiment: as above; details: P. falciparum in erythrocytes, SYBR Green DNA, 72 h; series mostly up to 12.8 µM
How it was run: as §1

AS120 = experiment: as above; details: P. falciparum in erythrocytes, SYBR Green DNA, 72 h; series mostly up to 12.8 µM
How it was run: as §1

ATS189 = experiment: as above; details: P. falciparum in erythrocytes, SYBR Green DNA, 72 h; series mostly up to 12.8 µM
How it was run: as §1

ATS95 = experiment: as above; details: P. falciparum in erythrocytes, SYBR Green DNA, 72 h; series mostly up to 12.8 µM
How it was run: as §1

C2A = experiment: as above; details: P. falciparum in erythrocytes, SYBR Green DNA, 72 h; series mostly up to 12.8 µM
How it was run: as §1

CP185 = experiment: as above; details: P. falciparum in erythrocytes, SYBR Green DNA, 72 h; series mostly up to 12.8 µM
How it was run: as §1

CP191 = experiment: as above; details: P. falciparum in erythrocytes, SYBR Green DNA, 72 h; series mostly up to 12.8 µM
How it was run: as §1

CP192 = experiment: as above; details: P. falciparum in erythrocytes, SYBR Green DNA, 72 h; series mostly up to 12.8 µM
How it was run: as §1

CP194 = experiment: as above; details: P. falciparum in erythrocytes, SYBR Green DNA, 72 h; series mostly up to 12.8 µM
How it was run: as §1

CP201 = experiment: as above; details: P. falciparum in erythrocytes, SYBR Green DNA, 72 h; series mostly up to 12.8 µM
How it was run: as §1

CP203 = experiment: as above; details: P. falciparum in erythrocytes, SYBR Green DNA, 72 h; series mostly up to 12.8 µM
How it was run: as §1

CP211 = experiment: as above; details: P. falciparum in erythrocytes, SYBR Green DNA, 72 h; series mostly up to 12.8 µM
How it was run: as §1

CP215 = experiment: as above; details: P. falciparum in erythrocytes, SYBR Green DNA, 72 h; series mostly up to 12.8 µM
How it was run: as §1

CP217 = experiment: as above; details: P. falciparum in erythrocytes, SYBR Green DNA, 72 h; series mostly up to 12.8 µM
How it was run: as §1

CP237 = experiment: as above; details: P. falciparum in erythrocytes, SYBR Green DNA, 72 h; series mostly up to 12.8 µM
How it was run: as §1

CP238 = experiment: as above; details: P. falciparum in erythrocytes, SYBR Green DNA, 72 h; series mostly up to 12.8 µM
How it was run: as §1

CP247 = experiment: as above; details: P. falciparum in erythrocytes, SYBR Green DNA, 72 h; series mostly up to 12.8 µM
How it was run: as §1

CP250 = experiment: as above; details: P. falciparum in erythrocytes, SYBR Green DNA, 72 h; series mostly up to 12.8 µM
How it was run: as §1

CP252 = experiment: as above; details: P. falciparum in erythrocytes, SYBR Green DNA, 72 h; series mostly up to 12.8 µM
How it was run: as §1

CP256 = experiment: as above; details: P. falciparum in erythrocytes, SYBR Green DNA, 72 h; series mostly up to 12.8 µM
How it was run: as §1

CP260 = experiment: as above; details: P. falciparum in erythrocytes, SYBR Green DNA, 72 h; series mostly up to 12.8 µM
How it was run: as §1

CP262 = experiment: as above; details: P. falciparum in erythrocytes, SYBR Green DNA, 72 h; series mostly up to 12.8 µM
How it was run: as §1

CC1(C)SC2C(N3C(=O)C(c4ccccc4)NC3(C)C)C(=O)N2C1C(=O)O (centres undefined)
inactive: Potency [1] | Potency [2] | Potency [3] | outcome [4] | Potency [5] | outcome [6] | Potency [7] | Potency [8] | activity, negative = inhibition ([9]; parasite line A) -1.6% | activity, negative = inhibition ([9]; parasite line B) 9.57% | Potency (3D7) | Potency (7G8) | Potency (AA1029) | Potency (AS120) | Potency (ATS189) | Potency (ATS95) | Potency (C2A) | Potency (CP185) | Potency (CP191) | Potency (CP192) | Potency (CP194) | Potency (CP201) | Potency (CP203) | Potency (CP211) | Potency (CP215) | Potency (CP217) | Potency (CP237) | Potency (CP238) | Potency (CP247) | Potency (CP250) | Potency (CP252) | Potency (CP256) | Potency (CP260) | Potency (CP262)
